These results are taken from article PMC12215968.

Experiment [1] addresses Heat shock-related 70 kDa protein 2 (UniProt P54652). The experiment can be described thus: cross-linking mass spectrometry.
The target of experiment [2] is Heat shock protein 105 kDa (UniProt Q92598). In words: cross-link between two proteins; cross-linking mass spectrometry.
For a further experiment, the target named is Histone H2B type 1-L (UniProt Q99880). The experiment can be described thus: cross-linking mass spectrometry.
Another experiment concerns the target Nucleobindin-1 (UniProt Q02818). In words: cross-linking mass spectrometry.
The target of another experiment is 14-3-3 protein epsilon (UniProt P62258). The experiment can be described thus: cross-link between two proteins; cross-linking mass spectrometry.
Experiment [3] concerns the target 26S proteasome non-ATPase regulatory subunit 1 (UniProt Q99460). Described as above.
For experiment [4], the target named is 26S proteasome regulatory subunit 10B (UniProt P62333). The experiment is described as above.
Experiment [5] has as its target 26S proteasome regulatory subunit 7 (UniProt P35998). Described as above.
Experiment [6] concerns the target ATP synthase F(1) complex subunit alpha, mitochondrial (UniProt Q03265). Described as above.
Experiment [7] concerns the target ATP synthase F(1) complex subunit gamma, mitochondrial (UniProt Q91VR2). The description is as above.
In experiment [8] the target is Creatine kinase U-type, mitochondrial (UniProt P12532). The experiment is described as above.
The target in experiment [9] is Elongation factor 1-alpha 2 (UniProt Q05639). Described as above.
For experiment [10], the target named is Heterogeneous nuclear ribonucleoprotein A1-like 2 (UniProt Q32P51). The description is as above.
Experiment [11] concerns the target NADH dehydrogenase [ubiquinone] 1 beta subcomplex subunit 5, mitochondrial (UniProt Q9CQH3). The description is as above.
For another experiment, the target named is Septin-10 (UniProt Q9P0V9). The experiment is described as above.
A further experiment has as its target Tubulin beta-2B chain (UniProt Q9BVA1). The description is as above.

On to Heat shock 70 kDa protein 4, P34932, for which the “listed as a hit” value in [1] and in experiment [2] was “yes” each time. Take “Non-histone chromosomal protein HMG-14, P05114”: the “listed as a hit” value with Histone H2B type 1-L is recorded as “yes”.

On to Nucleobindin-2, P80303, for which the “listed as a hit” value with Nucleobindin-1 is “yes”. As to 14-3-3 protein sigma, P31947, the “listed as a hit” value with 14-3-3 protein epsilon is recorded as “yes”. For the substance Proteasome subunit alpha type-4, P25789, the “listed as a hit” value in experiment [3] is “yes”. Consider “26S proteasome non-ATPase regulatory subunit 7, P51665”, for which the “listed as a hit” value in [4] is reported as “yes”. On the same count and under the same terms, the same measure for Proteasome subunit alpha type-6, P60900: “yes”.

With Proteasome subunit alpha type-7, O14818, the “listed as a hit” value in experiment [5] is on record as “yes”.

With “ATP synthase F(1) complex subunit epsilon, mitochondrial, P56382”, the “listed as a hit” value in experiment [6] is “yes”.

In the case of “ATP synthase F(1) complex subunit alpha, mitochondrial, Q03265”, the “listed as a hit” value in experiment [7] is recorded as “yes”. Consider Creatine kinase B-type, P12277, for which, in [8], the “listed as a hit” value is on record as “yes”. With Elongation factor 1-beta, P24534, the “listed as a hit” value in [9] is “yes”.

Turning to “Heterogeneous nuclear ribonucleoprotein A0, Q13151”, the “listed as a hit” value in experiment [10] is recorded as “yes”. “NADH dehydrogenase [ubiquinone] 1 subunit C2, Q9CQ54”: the “listed as a hit” value in experiment [11] is listed as “yes”. On to Septin-7, Q16181, for which the “listed as a hit” value in the experiment with Septin-10 is on record as “yes”. For the substance Tubulin-specific chaperone A, O75347, in the experiment with Tubulin beta-2B chain, the “listed as a hit” value is given as “yes”.
